Assay [1] in a line: Her2 expression decrease, cell viability multiplex – SKBR3 breast tumor cells, AlphaScreen, ATP viability, primary screen (AID 461;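 active means Her2 level under about 52% in both replicate screens, with viability over 70% of control, limit read from the data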;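 on Her2 level: lower value means less Her2 protein in the cells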;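 on viability: percent of carrier control wells set as 100% viability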). The settings on record: SKBR3 Her2 protein level, 18-24 h, measured here: SKBR3 viability, ATP luminescence, at 10 µM. A general note: Alpha assays give light when donor and acceptor beads are brought close together.
The target of assay [2] is Receptor tyrosine-protein kinase erbB-2 (Homo sapiens) (UniProt P04626). Described as above. The settings on record: 18-24 h, at 10 µM, stronger effect = lower value.
Sequence of Receptor tyrosine-protein kinase erbB-2 (Homo sapiens) (P04626 whole entry, looked up): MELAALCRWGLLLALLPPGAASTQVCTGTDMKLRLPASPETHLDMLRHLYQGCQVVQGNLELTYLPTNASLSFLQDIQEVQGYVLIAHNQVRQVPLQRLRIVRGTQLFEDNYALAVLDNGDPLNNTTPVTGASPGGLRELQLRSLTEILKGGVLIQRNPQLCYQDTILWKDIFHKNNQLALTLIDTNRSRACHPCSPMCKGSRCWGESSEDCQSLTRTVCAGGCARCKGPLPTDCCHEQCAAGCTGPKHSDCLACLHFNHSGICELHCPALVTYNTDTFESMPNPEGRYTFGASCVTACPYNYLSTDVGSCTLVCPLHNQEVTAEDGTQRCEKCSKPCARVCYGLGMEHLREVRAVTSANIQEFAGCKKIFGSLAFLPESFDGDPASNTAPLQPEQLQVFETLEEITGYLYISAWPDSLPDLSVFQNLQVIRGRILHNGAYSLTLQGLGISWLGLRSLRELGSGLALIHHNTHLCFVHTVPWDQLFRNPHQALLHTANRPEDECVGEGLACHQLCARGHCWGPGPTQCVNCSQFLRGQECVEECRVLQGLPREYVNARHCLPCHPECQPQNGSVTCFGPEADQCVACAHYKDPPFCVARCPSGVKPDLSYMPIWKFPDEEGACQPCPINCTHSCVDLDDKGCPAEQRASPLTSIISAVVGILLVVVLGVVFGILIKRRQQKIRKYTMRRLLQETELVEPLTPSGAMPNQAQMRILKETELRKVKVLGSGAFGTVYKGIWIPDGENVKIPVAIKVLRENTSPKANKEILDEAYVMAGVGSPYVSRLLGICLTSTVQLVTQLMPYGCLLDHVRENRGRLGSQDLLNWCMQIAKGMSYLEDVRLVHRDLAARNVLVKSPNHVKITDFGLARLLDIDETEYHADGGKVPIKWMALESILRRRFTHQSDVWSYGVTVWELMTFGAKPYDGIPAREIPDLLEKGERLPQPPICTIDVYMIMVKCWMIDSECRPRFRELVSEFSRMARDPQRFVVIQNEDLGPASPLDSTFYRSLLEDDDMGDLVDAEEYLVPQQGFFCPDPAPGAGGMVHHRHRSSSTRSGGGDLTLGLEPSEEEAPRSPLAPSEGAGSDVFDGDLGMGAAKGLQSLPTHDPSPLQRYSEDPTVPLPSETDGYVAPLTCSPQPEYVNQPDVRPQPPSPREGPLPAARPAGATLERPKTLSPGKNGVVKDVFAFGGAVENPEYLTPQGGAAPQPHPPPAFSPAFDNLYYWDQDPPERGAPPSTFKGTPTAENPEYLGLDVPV
The nature of assay [3]: reduced viability of SK-BR-3 breast cancer cells – cell-based, 24 h, human, pilot screen (AID 572;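 active means viability at or below 10% of carrier control in both of two separate runs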;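 further: compound exposure lasted between 18 and 24 h rather than exactly 24 h; 100% = carrier-treated control wells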). The settings on record: SK-BR-3 viability, CellTiter-Glo luminescence, at 10 µM, stronger effect = lower value. Background: ATP-based viability assays read luminescence as a measure of living cells.
Assay [4] is described as follows: HUVEC growth inhibition – cell-based, human, primary screen (AID 575;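 active means viability at or below 30% in both replicate assays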;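 further: 100% = median of untreated cell wells with 0.1% DMSO on each plate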). Particulars: HUVEC proliferation, CellTiter-Glo luminescence, 72 h; at 10 µM; stronger effect = lower value.
The nature of assay [5]: H69AR cell proliferation blockers – human, duplicate replicates, primary screen (AID 580;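 active means viability at or under a set limit in both replicates, limit being median viability minus 3 SD, cut at about 48% in these data, passing the limit was not always enough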;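 further: 100% = mean luminescence of untreated wells and 0% = no signal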). Particulars: H69AR lung tumor cells viability, ATP luminescence, 72 h; at 10 µM; stronger effect = lower value.
Assay [6] can be described thus: MRP1 drug-resistance reversers in H69AR cells – cell-based, doxorubicin co-treatment, pilot screen (AID 601;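 active means viability loss from added drug above about 55%, and viability with drug at most 40%, in both replicates, limit read from the data, passing the limit was not always enough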). The settings on record: CellTiter-Glo, 72 h, at 10 µM; for differential viability (reversal): stronger effect = higher value.
Assay [7] in a line: yeast transport mutant growth inhibition pilot in 384-well plates, post-Golgi transport modulator project (AID 636; in the data active means inhibition above about 31%). The settings on record: absorbance 615 nm, about 18 h, stronger effect = higher value.
The nature of assay [8]: growth suppression of yeast trafficking mutant, preliminary HTS, modulators of trafficking downstream of Golgi apparatus project, 1536-format plate, OD 615 nm (AID 637). Particulars: yeast transport mutant growth, absorbance 615 nm, 18 h; stronger effect = higher value.
A short description of assay [9]: S. cerevisiae growth inhibition in permissive medium (OD615), pilot counter-assay for S. cerevisiae lifespan shortening project, permissive growth control (AID 705;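 active means growth inhibition above 25% in both replicates, a cutoff set 3 SD above the mean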). Particulars: OD615, 24 h, at 10 µM, stronger effect = higher value.
Assay [10] can be described thus: S. cerevisiae growth inhibition in restrictive medium, OD615, pilot screen, restrictive growth control, yeast lifespan reduction project (AID 706;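 active means growth inhibition above a set limit, 3 SD over mean compound inhibition, in both replicates, cut at about 43% in these data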;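 further: modified DeaD lifespan yeast strain shifted to restrictive glucose medium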). Particulars: OD615, 48 h, at 10 µM, stronger effect = higher value.
Assay [11] in a line: doxorubicin toxicity protection in MRP-1 cells – H69AR cells, CellTiter-Glo, duplicate, MRP-1 activator project, pilot screen (AID 807;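 active means viability increase at or above a cutoff of the median across tested compounds plus 3 SD, cut at about 8.5% in these data, passing the limit was not always enough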;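 further: compound pretreatment 18-22 h then 72 h combined with doxorubicin; 0% = doxorubicin alone and 100% = vehicle without doxorubicin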). Particulars: H69AR viability with doxorubicin, CellTiter-Glo luminescence; at 10 µM; stronger effect = higher value.
Assay [12] is described as follows: viability of HCT116 without oncogenic beta-catenin – human colon tumor cells, pilot screen (AID 823;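 active means cell viability at or below a set limit in both duplicate runs, the limit being the all-compound median minus 4 SD, cut at about 23% in these data, passing the limit was not always enough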;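 further: 0% = wells killed by 20 µM Hyamine and 100% = untreated DMSO cell wells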). The settings on record: HCT116 beta-catenin knockout viability, CellTiter-Glo, 60 h; at 10 µM; stronger effect = lower value.
Assay [13] in a line: viability of PTEN-null HCT116 cells – cell-based, HCT116 clonal line, CellTiter-Glo, pilot screen (AID 824;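 active means viability at or below 27.92% in each of two runs, the all-compound median minus 4 SD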;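 further: 0% = 20 µM Hyamine control and 100% = vehicle cell control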). The settings on record: HCT116 PTEN-deleted viability, 60 h, at 10 µM, stronger effect = lower value.
Assay [14] is described as follows: RAM pathway blockade in budding yeast – dse1pr::URA3 reporter, 5-FOA selection, pilot screen (AID 869;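 active means inhibition over a set limit, the all-compound mean plus 3 SD, in both replicate runs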;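 further: 0% = DMSO wells with no growth and 100% = 10 µM 1-NA-PP1 with full growth; RAM network block rescues cells from 5-FOA so hits raise OD615 growth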). Particulars: S. cerevisiae dse1pr::URA3 5-FOA growth, OD615, 2 d; at 10 µM; stronger effect = higher value; strain carries analog-sensitive mutant Cbk1 kinase.
A short description of assay [15]: RAM signaling pathway blockade in yeast – S. cerevisiae, Pdr1DBD-CYC8 efflux-inhibited sensitized strain, primary screen (AID 1298;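 active means RAM network inhibition above 8.4% in each of two replicates, 3 SD over the compound average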;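 further: 0% = DMSO untreated cells without growth and 100% = 10 µM 1-NA-PP1 full growth; higher means more yeast growth rescued from 5-FOA killing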). Particulars: S. cerevisiae cbk1-as DSE1-URA3 strain, 5-FOA growth OD615, 2 d; at 50 µM; stronger effect = higher value.
Where [16] appears, read: H69AR cells + 2 uM doxorubicin, measured here: viability with 2 uM doxorubicin, stronger effect = lower value.
Where [17] appears, read: H69AR cells, compound alone cytotoxicity.

What is called viability is a read-out of living cells in per cent, often relative to untreated cells. The inhibition is the drop in the measured response relative to a control, in per cent.

Structures are written as SMILES. Inconclusive results are not listed. The source made the active and inactive calls. Unless noted, no stated cut-off is given here; in the data, active means inhibition above about 30%; inactive means the rest.

In the case of `CCOC(=O)N1CCC(c2cc(=O)n3[nH]cc(C(=O)OC)c3n2)CC1`, the viability in assay [1] was 94.5%; in assay [3], 94.5% (inactive); in [4] it was 92.1% (inactive); in assay [5], 92.2% (inactive); in assay [6] (setting [16]) it was 82.7%; in assay [6] (setting [17]) it was 92.2%. Moreover, the values for the viability in assay [12] and in assay [13] were 88.8% (inactive) and 101% (inactive), respectively. Besides, the Her2 level in assay [2] was 101% (inactive). In assay [6] (H69AR cells + 2 uM doxorubicin), the differential viability (reversal) was 9.5% (inactive). The inhibition in assay [7] was -4% (inactive); in assay [8], 0.83% (inactive); in [14], 0.045% (inactive). For the same compound, the results for the growth inhibition in assay [9] and in assay [10] were 2.45% (inactive) and 9.29% (inactive), respectively. Also, in assay [11], the viability increase was -0.6% (inactive). Further, in [15], the RAM network inhibition was 0.56% (inactive).

Consider `O=C(NCCSc1c[nH]c2ccccc12)c1ccc(Br)o1`, for which the viability was 104% in assay [1]; 104% (inactive) in [3]; 47.8% (inactive) in assay [4]; 54.6% (inactive) in [5]; 75.8% in [6] (setting [16]); 54.6% in assay [6] (setting [17]). The viability in assay [12] was 106% (inactive); in assay [13], 93.6% (inactive). For the same compound, the Her2 level in [2] was 94.5% (inactive). Besides, the differential viability (reversal) in [6] (H69AR cells + 2 uM doxorubicin) was -21.1% (inactive). Besides, the inhibition is -2.93% (inactive) in assay [7], 1.17% (inactive) in assay [8] and 1.83% (inactive) in assay [14]. The growth inhibition in assay [9] is -10.7% (inactive); in assay [10], -12.6% (inactive). In addition, the viability increase in [11] is -3.97% (inactive). In addition, in assay [15], the RAM network inhibition is 3.28% (inactive).

In the case of `CCN(CC)C1CCCCC1NS(=O)(=O)c1ccc(Cl)cc1` (stereo not given), the viability in assay [1] was 104%; in [3], 104% (inactive); in assay [4], 90.8% (inactive); in [5], 101% (inactive); in [6] (setting [16]), 87.8%; in [6] (setting [17]) it was 101%. Further, the viability is 86.5% (inactive) in assay [12] and 92.6% (inactive) in assay [13]. The Her2 level in assay [2] was 116% (inactive). The differential viability (reversal) in assay [6] (H69AR cells + 2 uM doxorubicin) was 13.1% (inactive). Besides, the inhibition in assay [7] was -3.6% (inactive); in [8], 3.28% (inactive); in [14] it was 1.03% (inactive). Also, the growth inhibition was -12% (inactive) in assay [9] and -3.99% (inactive) in assay [10]. The viability increase in [11] was -1.53% (inactive). In addition, in assay [15], the RAM network inhibition was 5.81% (inactive).

Take `CN(C)CCNc1oc(-c2ccccc2F)nc1C#N`: the viability in [1] is 93%; in assay [3] it was 93% (inactive); in assay [4], 87.4% (inactive); in assay [5] it was 105% (inactive); in [6] (setting [16]), 90.3%; in assay [6] (setting [17]) it was 105%. Also, the viability in [12] and in assay [13] was 107% (inactive) each time. Moreover, the Her2 level in assay [2] is 94% (inactive). For the same compound, in [6] (H69AR cells + 2 uM doxorubicin), the differential viability (reversal) is 14.7% (inactive). Further, the values for the inhibition in assay [7], in assay [8] and in assay [14] were -4.27% (inactive), 3.77% (inactive) and 1.36% (inactive), respectively. Besides, the growth inhibition is -13.7% (inactive) in assay [9] and -6.7% (inactive) in assay [10]. In addition, in [11], the viability increase was 1.17% (inactive). The RAM network inhibition in assay [15] was 1.9% (inactive).

For `COC(=O)Cn1ncc2c(C)n(Cc3ccccc3)c(C)c2c1=O`, the viability was 122% in assay [1]; 122% (inactive) in assay [3]; 107% (inactive) in [4]; 96% (inactive) in assay [5]; 88.9% in assay [6] (setting [16]); 96% in assay [6] (setting [17]). Besides, the viability was 100% (inactive) in [12] and 96.7% (inactive) in assay [13]. The Her2 level in assay [2] is 112% (inactive). Moreover, in [6] (H69AR cells + 2 uM doxorubicin), the differential viability (reversal) was 7.04% (inactive). Besides, the inhibition in [7] is -3.73% (inactive); in assay [8], 2% (inactive); in assay [14], 0.365% (inactive). Moreover, the growth inhibition in [9] was -7.07% (inactive); in [10], -6.09% (inactive). Moreover, the viability increase in [11] was 2.78% (inactive). Besides, the RAM network inhibition in [15] is 2.88% (inactive).

The values are drawn from PubChem BioAssay.
